From PubChem
Compounds with a hit are over-represented: about 7.3% of the library has one in this group of screens.
HCMV inh: inhibitors of human cytomegalovirus; HFF cells, HCMV-luciferase reporter, 72 h; stronger effect = lower value; activity change, negative = inhibition, % at 57.5 µM; hit rate 4.5% among 410,000; AID 1259415; in the data active = activity change below about -60%; inconclusive = no clear call, values can overlap the other calls; inactive = above about -39%
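Human foreskin fibroblasts infected with luciferase-reporter HCMV at MOI 1 PFU/cell, compounds at two doses. Luciferase measured 72 h post infection; normalized to buffer-only basal and Salinomycin (10uM) controls.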
HCV inh: inhibitors of hepatitis C virus infection; Potency, µM (highest dose often 41.8 µM), inactives show at the top dose activity change, negative = inhibition, most hits filed as inhibitors; hit rate 3.4% among 340,000; Huh7.5.1 HCVcc-Cre infection, luciferase reporter, 44 h; AID 651820; active = well fitted inhibition curve with a large enough effect; inconclusive = small, poorly fitted or top-dose-only effect, or another doubt; inactive = no such curve, though single readings can be large or run the other way; note: potency is the fitted concentration of half-maximal effect
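A cell-based infection assay in which seeded cells (1,000 per well) receive test compound after 4 h, are inoculated with HCVcc-Cre at approximately 0.5 moi, and are incubated 44 h before luminescence detection.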
VACV mCherry inh: inhibitors of vaccinia virus infection (mCherry reporter signal); Vaccinia virus mCherry reporter infection, fluorescence; Potency, µM (doses to about 36.5 µM), inactives show top-dose activity change, negative = inhibition, hits mostly inhibitors; hit rate 0.63% among 310,000; calls by dose curve; tested in A549 cells; note: potency is the fitted concentration of half-maximal effect; nearly all actives have a fitted effect of over 35% in size
Vaccinia Venus: inhibitors of vaccinia virus (Venus reporter); Vaccinia virus Venus reporter expression, fluorescence; Potency, µM (series often up to 36.5 µM), for inactives: top-dose activity change, negative = inhibition, actives largely listed as inhibitors; hit rate 0.46% among 330,000; AID 720580; calls by dose curve; tested in A549 cells; note: potency is the fitted concentration of half-maximal effect; nearly all actives have a fitted effect of over 30% in size
FMDV antiviral: blocks foot and mouth disease virus | hit rate 1.2% among 410,000 | AID 1159524 | FMDV antiviral cell-based qHTS | Potency, µM (top dose mostly 57.9 µM), for the others: at the highest dose activity change, negative = inhibition, usual class: inhibitors; calls by dose curve; tested in HEK293T cells; note: read-out not given here; potency is the fitted concentration of half-maximal effect; nearly all actives have a fitted effect of over 45% in size
Active calls of the source: *; i = inactive; ? = inconclusive; · = no result shown; [ ] = dose if it differs, or a comment. % is set by controls: 0 for no effect and ±100 for the full control effect.

SMILES | HCMV inh | HCV inh | VACV mCherry inh | Vaccinia Venus | FMDV antiviral
COc1ccc(CNc2ncnc3ccc(-c4c(C)noc4C)cc23)c(OC)c1 | · | · | · | · | 24.1%
O=C(COc1ccc(Cl)cc1Cl)NCC1(N2CCOCC2)CCCCC1 | ? | ? | 0.0% | -9.0% | ?
CCN1CCN(c2ncc(C(=O)Nc3ccccc3C(=O)OC)c3ccccc23)CC1 | -7.3 | 7.94µM* | ? | -27.2% | -17.1%
COCCNC(=O)/C(=C/c1ccccc1Cl)c1ccccc1 | -77.0* | -1.4% | i | -29.1% | 0.0%
CCNC(=O)c1ccc(NS(=O)(=O)c2ccc3[nH]c(=O)[nH]c3c2)cc1 | · | -0.3% | -13.7% | 0.3% | -2.2%
CC(=O)Nc1cccc(-c2ccnc3c2CC(C)(C(=O)NCc2cccs2)O3)c1 (centres undefined) | ? | · | -0.5% | ? | -24.0%
O=C(O[C@@H]1Cc2c(O)cc(O)cc2OC1c1ccc(O)c(O)c1)c1cc(O)c(O)c(O)c1 (some centres undefined) | · | · | -5.7% | -12.9% | 4.6%
O=[N+]([O-])c1cc(CN(CCO)CCO)ccc1O | -13.6 | 0.3% | -8.4% | 5.3% | -7.0%
CCCNC(=O)C1(C)CCN(C(=O)c2ccc(F)c(Cl)c2)C1 (centres undefined) | -7.2 | · | 2.9% | 1.4% | -18.2%
CCn1c(C)nc2cc(C(=O)N/N=C/c3cccc(OC)c3O)ccc21 | -15.3 | ? | 10µM* | ? | 5.1%
CCOc1c(Br)cc(C2C=C(C(=O)O)Nc3ncnn32)cc1OC (centres undefined) | ? | · | -1.9% | 6.5% | -10.4%
COCCC1CCCCN1C(=O)c1cc(COc2ccc(-n3cncn3)cc2)on1 (centres undefined) | -74.0* | 10µM* | -20.1% | -20.6% | ?
Cc1cccc(Nc2nc(N)nc(N)c2S(=O)(=O)c2ccccc2)c1 | -102.8* | · | -5.0% | -1.9% | -10.5%
Cc1ccc(OCc2nnc(SCC(=O)N3C(C)CCCC3C)o2)cc1 (centres undefined) | -15.8 | 0.5% | -10.1% | -14.9% | 10.8%
CCOC(=O)N1CCN(Cc2nc3cc(NC(=O)c4ccc([N+](=O)[O-])cc4)ccc3n2C(C)C)CC1 | -83.0* | · | ? | ? | 0.0%
c1csc(C2=Nn3c(nnc3-c3ccncc3)SC2)c1 | -81.4* | -15.8% | · | -19.0% | -18.0%
COc1cc2c3nnc(-c4ccccc4)c-3cn(Cc3ccc(F)cc3)c2cc1OC | -66.0* | -21.0% | -15.7% | -2.8% | ?
CC1CCN(C(=O)CSc2ccc(-c3ccc(F)cc3)nn2)CC1 | -38.9 | 0.2% | -20.9% | -19.6% | ?
CC[C@]12c3[nH]c4ccc(OC)cc4c3CCN1C(=O)C(CC(=O)NCC13CC4CC(CC(C4)C1)C3)C[C@@H]2C(=O)N1CCN(C(=O)c2ccco2)CC1 (some centres undefined) | · | 0.1% | -6.9% | 0.0% | ?
CCCOc1ccc(NC(=O)CC2C(=O)N(c3cccc(C)c3)C(=O)N2CCc2ccncc2)cc1 (centres undefined) | -7.1 | · | -0.7% | -4.8% | -11.9%
Cc1cccc(C(=O)NC(NCCc2ccccc2)C(Cl)(Cl)Cl)c1 (centres undefined) | -71.3* | -20.8% | -10.6% | -11.2% | ?
COc1cc(OC)c(NS(=O)(=O)c2ccc(Cl)c(C(=O)OC(C)C(=O)N3CCCC3)c2)cc1Cl (centres undefined) | -64.0* | ? | -11.5% | ? | ?
Cc1ccc(-n2cc(CNCCCn3ccnc3C)c(-c3ccc(F)cc3)n2)cc1 | -81.7* | ? | ? | ? | -24.5%
O=C(Cn1ncc(Cl)c(Cl)c1=O)N1CCc2ccccc21 | -95.1* | ? | ? | ? | ?
Cc1ccc(C)c(Cn2c(O)c(N=NC(=S)Nc3ccccc3F)c3ccccc32)c1 | 4.1 | 3.16µM* | · | · | -0.3%
SMILES | HCMV inh | HCV inh | VACV mCherry inh | Vaccinia Venus | FMDV antiviral
CCSc1nc2n(n1)C(c1ccc(CC)cc1)C(C(=O)Nc1ccccc1OC)=C(C)N2 (centres undefined) | -1.3 | · | -26.0% | -24.0% | -13.1%
CCCCNC(=S)N/N=C/c1cccc(OCC)c1O | -32.1 | ? | ? | -3.0% | -15.2%
COc1ccc(CNC(=O)c2ccc(Cn3c(=O)c4cccn4c4cccnc43)cc2)c(OC)c1 | -6.7 | · | -9.0% | -10.3% | -20.7%
O=C(NCCc1c[nH]c2ccccc12)/C(=C\c1cccnc1)NC(=O)c1ccccc1Br | 6.3 | -14.6% | · | · | 3.55µM*
Cc1cc2oc(C(=O)Nc3c(C(=O)Nc4ccccc4)oc4ccccc34)cc(=O)c2cc1C | 22.1 | · | -7.9% | 7.6% | -11.7%
CCN(CC)c1ccc(NC(=O)C2COc3ccc(OC)cc3C2)c(C)c1 (centres undefined) | -79.3* | · | ? | ? | ?
Cc1ccc(S(=O)(=O)Nc2ccc(-c3ccc4nncn4n3)cc2)cc1 | 3.5 | 11.6% | ? | -29.5% | 16.1%
COc1ccc(-c2csc3ncnc(N4CCN(c5ccccc5[N+](=O)[O-])CC4)c23)cc1 | · | 15.8µM* | -4.2% | -17.8% | ?
CN(C)c1ccc(NC2=C(Cl)C(=O)c3ccccc3C2=O)cc1 | -97.3* | 10µM* | ? | 11.2µM* | ?
COc1ccccc1C(=O)NC(=O)COC(=O)c1cnccn1 | 10.6 | · | i | 4.9% | 0.4%
CN1C/C(=C\c2ccc(N3CCOCC3)cc2)C(=O)/C(=C/c2ccc(N3CCOCC3)cc2)C1 | ? | 11.2µM* | ? | -0.3% | ?
CCCC(=O)N1CCN(c2ccc(NC(=O)c3cccs3)cc2Cl)CC1 | 2.0 | 22.3% | -2.7% | -14.9% | 7.4%
CCN1CCN(Cc2ccc(NC(=O)c3cc(NC(=O)c4ccno4)cc(OC)c3)cc2C(F)(F)F)CC1 | -34.1 | ? | -4.6% | ? | -12.7%
O=C(CN1C(=O)c2cccc3cccc1c23)NCc1ccc2c(c1)OCO2 | 47.5 | -17.8% | · | · | -6.7%
COc1cccc(C2C(C(=O)Nc3cccnc3)=C(C)Nc3nnnn32)c1OC (centres undefined) | -69.2* | -5.3% | · | · | 10.8%
O=C(NCCCCc1ccccc1)c1cccc(NC(=O)C2CCCC2)c1 | -14.5 | 8.91µM* | -7.7% | -24.4% | -17.2%
CCc1ccc(/C=C2/SC(N3CCOCC3)=NC2=O)cc1 | ? | -31.5% | i[7.34 µM] | -9.0%[7.34 µM] | 6.2%
O=C(Nc1cccc(NC(=O)c2ccc(-c3cccc(Br)c3)o2)c1)c1ccco1 | -14.1 | 3.55µM* | -2.9% | -15.3% | ·
CCN1CCN(Cc2ccc(NC(=O)c3ccc(C)c(NC(=O)c4ccno4)c3)cc2C(F)(F)F)CC1 | -4.2 | -19.0% | -1.6% | ? | -24.9%
COc1ccc(-c2noc(CSc3nc4ccccc4[nH]3)n2)cc1OC | -60.1* | · | -13.9% | -11.8% | ?
CCn1c(=O)c2cc(C(=O)NCCc3cc(OC)ccc3OC)sc2c2ccccc21 | -10.5 | · | 1.0% | -4.6% | -9.9%
CCc1ccccc1NC(=O)c1cc(S(=O)(=O)N(CC)c2ccccc2)ccc1F | ? | · | -9.0% | -12.1% | ?
Cc1ccc(C(=O)Nc2nc(-c3ccccn3)cs2)cc1S(=O)(=O)N1CCOCC1 | -97.2* | 5.62µM* | · | · | ?
COc1ccc(C(=O)NC2CCSc3ccccc32)cc1S(=O)(=O)N1CCOCC1 (centres undefined) | -22.5 | -27.9% | i | -9.4% | 9.5%
O=C(Nc1ccc(F)cc1)c1ccc(Cn2nc(N3CCN(c4ccccc4)CC3)ccc2=O)o1 | -61.9* | · | -29.1% | ? | ?
